Three compounds from PubChem BioAssay (EPA / NIEHS) can be followed below.

Read-out in assay [1]: CFLAR gene, CFLAR (gene 8837)
Description: LTEA_HepaRG_CFLAR: Life Technologies and Expression Analysis (LTEA) Assay for CFLAR gene using HepaRG (AID 2283455). As to conditions: mRNA level, 48 h; actives raise or lower the signal. In a few lines:
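Differentiated HepaRG cells in serum-free induction medium were exposed 48 h in duplicate to eight half-log concentrations up to 100 uM in 0.5% DMSO; mRNA measured by TaqMan qRT-PCR, normalized to ACTB, GAPDH, POLR2A; bidirectional fitting versus DMSO.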

Read-out in assay [2]: Forkhead box O1 (FOXO1), FOXO1 (gene 2308)
Description: LTEA_HepaRG_FOXO1: Life Technologies and Expression Analysis (LTEA) Assay for Forkhead box O1 (FOXO1) using HepaRG (AID 2283456). As to conditions: mRNA level, 48 h; actives raise or lower the signal. In a few lines: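 Differentiated HepaRG cells, in serum-free induction medium with 0.5% DMSO, exposed 48 h in duplicate to 8-point half-log series from 100 uM. FOXO1 mRNA measured by TaqMan qRT-PCR, normalized to ACTB, GAPDH, POLR2A; bidirectional fit versus DMSO.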

Assay [3] is described as follows: CEETOX_H295R_TESTO: CeeTox H295R High-throughput Steroidogenesis Assay for Testosterone (TESTO) (AID 2283457).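 Also: cells exposed to chemicals for 48 h before medium collection.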 As to conditions: actives raise or lower the signal. In a few lines:
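Testosterone secreted into the medium over 48 h by H295R cells (maximum passage 10) was quantified by LC-MS/MS after MTBE extraction. Fitted in both directions against DMSO, with concentrations diluted until MTT viability was ≥70%.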

Read-out in assay [4]: growth arrest and DNA damage 45 (GADD45A), GADD45A (gene 1647)
Description: LTEA_HepaRG_GADD45A: Life Technologies and Expression Analysis (LTEA) Assay for growth arrest and DNA damage 45 (GADD45A) using HepaRG (AID 2283458). As to conditions: mRNA level, 48 h; actives raise or lower the signal. In a few lines:
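Differentiated HepaRG cells exposed 48 h in serum-free induction medium to 8 concentrations, top 100 uM in half-log steps, 0.5% DMSO. GADD45A mRNA quantified by qRT-PCR, normalized to ACTB, GAPDH and POLR2A; bidirectional fit versus DMSO.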

Read-out in assay [5]: Forkhead box O3 (FOXO3), FOXO3 (gene 2309)
Description: LTEA_HepaRG_FOXO3: Life Technologies and Expression Analysis (LTEA) Assay for Forkhead box O3 (FOXO3) using HepaRG (AID 2283459). As to conditions: mRNA level, 48 h; actives raise or lower the signal. Summed up: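 Differentiated human HepaRG cells, 48 h post-plating, exposed in duplicate for 48 h in serum-free induction medium; 8-point half-log series from 100 uM in 0.5% DMSO. FOXO3 mRNA by TaqMan qRT-PCR, normalized to ACTB/GAPDH/POLR2A; bidirectional fit versus DMSO.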

Read-out in assay [6]: ABC Transporter (ABCB1), ABCB1 (gene 5243)
As to the kind of experiment: LTEA_HepaRG_ABCB1: Life Technologies and Expression Analysis (LTEA) Assay for ABC Transporter (ABCB1) using HepaRG (AID 2283460). As to conditions: mRNA level, 48 h; actives raise or lower the signal. In a few lines:
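HepaRG cells exposed in duplicate for 48 h in serum-free induction medium to eight half-log concentrations up to 100 uM in 0.5% DMSO. ABCB1 mRNA quantified by qRT-PCR, normalised to ACTB, GAPDH and POLR2A; fitted bidirectionally versus DMSO.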

Read-out in assay [7]: growth arrest and DNA damage 45 (GADD45B), GADD45B (gene 4616)
As to the kind of experiment: LTEA_HepaRG_GADD45B: Life Technologies and Expression Analysis (LTEA) Assay for growth arrest and DNA damage 45 (GADD45B) using HepaRG (AID 2283461). As to conditions: mRNA level, 48 h; actives raise or lower the signal. Summed up:
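Transcript level quantified by Fluidigm TaqMan qRT-PCR with three housekeeping genes for normalization, analyzed for up- or down-regulation against 0.5% DMSO. HepaRG cultures dosed 48 h at eight half-log concentrations up to 100 uM, duplicates.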

Read-out in assay [8]: ABC Transporter (ABCC3), ABCC3 (gene 8714)
Description: LTEA_HepaRG_ABCC3: Life Technologies and Expression Analysis (LTEA) Assay for ABC Transporter (ABCC3) using HepaRG (AID 2283462). As to conditions: mRNA level, 48 h; actives raise or lower the signal. In a few lines: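 Transcript level by TaqMan qRT-PCR, normalised to three housekeeping genes, fitted in both directions relative to vehicle. Chemicals tested in duplicate at eight half-log concentrations up to 100 uM for 48 h on HepaRG cells (0.5% DMSO).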

Read-out in assay [9]: ABC Transporter (ABCB11), ABCB11 (gene 8647)
Description: LTEA_HepaRG_ABCB11: Life Technologies and Expression Analysis (LTEA) Assay for ABC Transporter (ABCB11) using HepaRG (AID 2283463). As to conditions: mRNA level, 48 h; actives raise or lower the signal. In a few lines: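 Differentiated human HepaRG cells in serum-free induction medium, dosed in duplicate for 48 h. Eight-point half-log series from 100 uM in 0.5% DMSO; ABCB11 mRNA by qRT-PCR, normalized to ACTB, GAPDH, POLR2A, fitted bidirectionally versus DMSO.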

Read-out in assay [10]: ABC Transporter (ABCC2), ABCC2 (gene 1244)
Description: LTEA_HepaRG_ABCC2: Life Technologies and Expression Analysis (LTEA) Assay for ABC Transporter (ABCC2) using HepaRG (AID 2283464). As to conditions: mRNA level, 48 h; actives raise or lower the signal. In a few lines: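 Endpoint is ABCC2 transcript level from qRT-PCR, normalized to three housekeeping genes and fitted bidirectionally relative to DMSO. Human HepaRG cells received test chemical for 48 h at up to 100 uM (8 points, half-log steps, 0.5% DMSO), duplicate wells.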

Read-out in assay [11]: Peroxisomal acyl-coenzyme A oxidase 1 (ACOX1) gene, ACOX1 (gene 51)
As to the kind of experiment: LTEA_HepaRG_ACOX1: Life Technologies and Expression Analysis (LTEA) Assay for Peroxisomal acyl-coenzyme A oxidase 1 (ACOX1) gene using HepaRG (AID 2283467). As to conditions: mRNA level, 48 h; actives raise or lower the signal. Summed up:
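HepaRG cells, plated 48 h then switched to serum-free induction medium, were exposed in duplicate for 48 h to 8-point half-log concentrations up to 100 uM in 0.5% DMSO. ACOX1 mRNA was measured by qRT-PCR, normalized to ACTB/GAPDH/POLR2A, and fitted bidirectionally versus DMSO.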

Read-out in assay [12]: Alkaline Phosphatase, Placental (ALPP) gene, ALPP (gene 250)
Description: LTEA_HepaRG_ALPP: Life Technologies and Expression Analysis (LTEA) Assay for Alkaline Phosphatase, Placental (ALPP) gene using HepaRG (AID 2283468). As to conditions: mRNA level, 48 h; actives raise or lower the signal. Summed up:
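ALPP transcript level, measured by qRT-PCR and normalized to three housekeeping genes (ACTB, GAPDH, POLR2A), after 48 h dosing of differentiated HepaRG in serum-free induction medium. Top concentration 100 uM with half-log dilutions (8 points, 0.5% DMSO, duplicates); bidirectional fitting relative to DMSO.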

Read-out in assay [13]: Bcl-2 (BAD) gene, BAD (gene 572)
As to the kind of experiment: LTEA_HepaRG_BAD: Life Technologies and Expression Analysis (LTEA) Assay for Bcl-2 (BAD) gene using HepaRG (AID 2283469). As to conditions: mRNA level, 48 h; actives raise or lower the signal. Summed up:
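Differentiated HepaRG cells were exposed in duplicate in 0.5% DMSO for 48 h to eight-point half-log concentrations up to 100 uM. BAD mRNA was measured by Fluidigm TaqMan qRT-PCR, normalized to ACTB, GAPDH and POLR2A, and fitted bidirectionally against DMSO.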

Read-out in assay [14]: Bcl-2 (BAX) gene, BAX (gene 581)
As to the kind of experiment: LTEA_HepaRG_BAX: Life Technologies and Expression Analysis (LTEA) Assay for Bcl-2 (BAX) gene using HepaRG (AID 2283470). As to conditions: mRNA level, 48 h; actives raise or lower the signal. Summed up:
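Differentiated HepaRG cells exposed 48 h in serum-free induction medium, eight half-log concentrations from 100 uM, in duplicate, 0.5% DMSO vehicle. BAX mRNA by TaqMan qRT-PCR, normalised to ACTB, GAPDH and POLR2A.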

Read-out in assay [15]: adenosine kinase (ADK) gene, ADK (gene 132)
As to the kind of experiment: LTEA_HepaRG_ADK: Life Technologies and Expression Analysis (LTEA) Assay for adenosine kinase (ADK) gene using HepaRG (AID 2283471). As to conditions: mRNA level, 48 h; actives raise or lower the signal. In a few lines: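 ADK expression quantified by qRT-PCR, normalised to three housekeeping genes, after 48 h exposure of HepaRG cells to eight concentrations (top 100 uM, half-log steps, duplicate, 0.5% DMSO). Up- or down-regulation fitted relative to vehicle.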

Read-out in assay [16]: Alpha-fetoprotein (AFP) gene, AFP (gene 174)
Description: LTEA_HepaRG_AFP: Life Technologies and Expression Analysis (LTEA) Assay for Alpha-fetoprotein (AFP) gene using HepaRG (AID 2283472). As to conditions: mRNA level, 48 h; actives raise or lower the signal. In a few lines: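 Differentiated human HepaRG cells exposed 48 h in serum-free induction medium, 8-point half-log series from 100 uM in 0.5% DMSO, duplicate. AFP mRNA by qRT-PCR, normalized to ACTB, GAPDH, POLR2A; bidirectional fit vs DMSO.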

Read-out in the next assay: BCL2L11 (gene 10018)
Description: LTEA_HepaRG_BCL2L11: Life Technologies and Expression Analysis (LTEA) Assay for Bcl-2 (BCL2L11) gene using HepaRG (AID 2283473). As to conditions: mRNA level, 48 h; actives raise or lower the signal. Summed up:
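BCL2L11 transcript levels are measured by Fluidigm qRT-PCR, normalized to three housekeeping genes. HepaRG cultures were plated 48 h, then treated 48 h with test chemical (top 100 uM, half-log, 0.5% DMSO vehicle); curves were fitted bidirectionally against DMSO.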

Read-out in assay [17]: Apolipoprotein A-V (APOA5) gene, APOA5 (gene 116519)
As to the kind of experiment: LTEA_HepaRG_APOA5: Life Technologies and Expression Analysis (LTEA) Assay for Apolipoprotein A-V (APOA5) gene using HepaRG (AID 2283474). As to conditions: mRNA level, 48 h; actives raise or lower the signal. Summed up: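 APOA5 transcript levels were quantified by qRT-PCR, normalized to three housekeeping genes, after 48 h chemical treatment of HepaRG cells (8 points, 100 uM maximum, half-log steps, 0.5% DMSO). Curves fitted in both directions against vehicle.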

Read-out in assay [18]: Broad substrate specificity ATP-binding cassette transporter ABCG2 (Homo sapiens) (UniProt Q9UNQ0)
As to the kind of experiment: LTEA_HepaRG_ABCG2: Life Technologies and Expression Analysis (LTEA) Assay for ABC Transporter (ABCG2) using HepaRG (AID 2283465). As to conditions: mRNA level, 48 h; actives raise or lower the signal. In a few lines: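 Differentiated HepaRG cells were exposed for 48 h in serum-free induction medium to 8 half-log concentrations, top 100 uM, in 0.5% DMSO. ABCG2 mRNA was measured by qRT-PCR, normalized to ACTB, GAPDH and POLR2A, with bidirectional fitting versus DMSO.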

Read-out in assay [19]: ATP-citrate lyase (ACLY), ACLY (gene 47)
Description: LTEA_HepaRG_ACLY: Life Technologies and Expression Analysis (LTEA) Assay for ATP-citrate lyase (ACLY) using HepaRG (AID 2283466). As to conditions: mRNA level, 48 h; actives raise or lower the signal. Summed up: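 Differentiated HepaRG cells exposed 48 h in serum-free induction medium to eight half-log concentrations up to 100 uM in 0.5% DMSO, duplicates. Transcript measured by Fluidigm TaqMan qRT-PCR, normalized to ACTB, GAPDH, POLR2A; bidirectional fit versus DMSO.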

Structures are written as SMILES. Activity calls are given as the source filed them. The calls were made as follows: active = hit-call score of the fitted dose curve at least 0.9, where 1 is the maximum; inactive = score below 0.9.

Sequence of Broad substrate specificity ATP-binding cassette transporter ABCG2 (Homo sapiens) (Q9UNQ0 whole entry, looked up): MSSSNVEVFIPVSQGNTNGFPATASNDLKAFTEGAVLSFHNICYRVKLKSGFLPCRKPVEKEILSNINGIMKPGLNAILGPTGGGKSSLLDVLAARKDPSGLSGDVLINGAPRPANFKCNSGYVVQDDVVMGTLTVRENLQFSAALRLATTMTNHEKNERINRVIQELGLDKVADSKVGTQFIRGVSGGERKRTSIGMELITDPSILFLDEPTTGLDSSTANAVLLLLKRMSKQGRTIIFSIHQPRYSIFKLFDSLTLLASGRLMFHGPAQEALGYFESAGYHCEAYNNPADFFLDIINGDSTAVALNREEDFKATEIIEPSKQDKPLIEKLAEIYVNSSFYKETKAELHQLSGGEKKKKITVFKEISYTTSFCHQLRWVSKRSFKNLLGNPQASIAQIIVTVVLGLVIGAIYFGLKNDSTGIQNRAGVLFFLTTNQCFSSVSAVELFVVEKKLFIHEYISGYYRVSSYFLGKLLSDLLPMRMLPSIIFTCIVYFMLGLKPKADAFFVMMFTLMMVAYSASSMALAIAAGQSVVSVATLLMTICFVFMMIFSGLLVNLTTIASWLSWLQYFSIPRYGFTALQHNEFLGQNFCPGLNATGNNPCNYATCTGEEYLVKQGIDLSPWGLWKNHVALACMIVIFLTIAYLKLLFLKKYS

Usually AC50 stands for the concentration at which the activity in the assay is half-maximal. For the compound `O=c1c(-c2ccc(O)cc2)coc2cc(O)cc(O)c12`, the result in assay [1], in assay [2], in [4], in assay [5], in [6] and in assay [7] was inactive. Besides, the compound was classed as inactive in [8], in assay [10], in [11], in assay [12], in assay [13] and in [14]. The call (in assay [15]; in assay [16]; in the assay with BCL2L11 (gene 10018); in assay [17]) was inactive. The concentration at half-maximal activity (AC50) in assay [3] is 12.3 µM (active); in assay [9] it was 9.92 µM (active).

Regarding `Cc1cc2c(cc1C(F)(F)F)N(C(=O)Nc1ccc(Oc3cccnc3C)nc1)CC2`, the concentration at half-maximal activity (AC50) was 72.6 µM (active) in assay [1]; 80.9 µM (active) in assay [2]; 78.1 µM (active) in assay [4]; 11.6 µM (active) in [8]; 3.86 µM (active) in assay [9]; 11 µM (active) in [18]. The concentration at half-maximal activity (AC50) in assay [11] is 46 µM (active); in assay [12], 15.8 µM (active); in [16], 19.9 µM (active); with BCL2L11 (gene 10018) it was 81.3 µM (active); in [17] it was 78 µM (active). Also, the outcome in assay [5], in assay [6], in assay [7], in assay [10], in assay [19] and in assay [13] was inactive. Also, the outcome in assay [14] was inactive.

As to `Oc1ccc2ccccc2c1`, the compound was called inactive in assay [1], in assay [2], in assay [4], in assay [5], in [6] and in assay [7]. Moreover, the compound was classed as inactive in assay [8], in [9], in assay [10], in assay [19], in assay [11] and in assay [12]. The compound was called inactive (in assay [13]; in [14]; in assay [15]; in [16]; with BCL2L11 (gene 10018); in [17]). Also, the half-maximal activity concentration (AC50) in assay [3] is 82.4 µM (active).
